# Assay results as given in the supplement of paper PMC6658780.
# Counter-ions that a name gives are not always drawn. ± gives the standard deviation of the averaged measurements.
# Tested on: Escherichia coli ATCC BAA-2469
# Test: percent growth inhibition of drug alone vs DMSO control; higher = more growth inhibition
# Details: antibiotic (0.125x MIC): none (0.1% DMSO); 7 µM
# Description: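 Prestwick drugs tested at 20 uM and 7 uM with an antibiotic at 0.125x MIC (16 mg/L when MIC >128 mg/L) against E. coli ATCC BAA-2469 (NDM-1) in CAMHB, 384-well plates, duplicate runs. Percent growth inhibition was computed from OD600 (24 h minus 0 h) relative to DMSO wells. Drug + DMSO-only wells are also given. […]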
row,Compound,percent growth inhibition of drug alone [%]
1,Cc1nnc(NS(=O)(=O)c2ccc(N)cc2)s1 [Sulfamethizole],2.42 ± 3
2,NS(=O)(=O)c1cc2c(cc1C(F)(F)F)NC(Cc1ccccc1)NS2(=O)=O (stereo not given) [Bendroflumethiazide],-1.67 ± 1.1
3,O=C(Nc1ccc([N+](=O)[O-])cc1Cl)c1cc(Cl)ccc1O [Niclosamide],2.78 ± 1.6
4,"Cc1cn([C@H]2C[C@H](N=[N+]=[N-])[C@@H](CO)O2)c(=O)[nH]c1=O [Zidovudine, AZT]",102 ± 2.3
5,CCCCCCCCNC(C)C(O)c1ccc(SC(C)C)cc1 (stereo not given) [Suloctidil],7.25 ± 11
6,COc1cc(C(=O)NCc2ccc(OCCN(C)C)cc2)cc(OC)c1OC [Trimethobenzamide hydrochloride],2.6 ± 2.7
7,O=C(N[C@H](CO)[C@H](O)c1ccc([N+](=O)[O-])cc1)C(Cl)Cl [Chloramphenicol],27.7 ± 12
8,N[C@@H]1CCCCN(c2c(F)cc3c(=O)c(C(=O)O)cn(C4CC4)c3c2Cl)C1 [Besifloxacin hydrochloride],3.86 ± 3.6
9,O=C(O)CN(CCN(CC(=O)O)CC(=O)O)CCN(CC(=O)O)CC(=O)O [Pentetic acid],0.0597 ± 2.1
10,Nc1nc(O)c2ncn(CCC(CO)CO)c2n1 [Penciclovir],1.39 ± 3.5
11,CCCOc1ccc2[nH]c(NC(=O)OC)nc2c1 [Oxibendazol],0.775 ± 0.31
12,O=C1CN(/N=C/c2ccc([N+](=O)[O-])o2)C(=O)N1 [Nitrofurantoin],5.87 ± 5.7
13,CC[C@H]1OC(=O)[C@H](C)[C@@H](O[C@H]2C[C@@](C)(OC)[C@@H](O)[C@H](C)O2)[C@H](C)[C@@H](O[C@@H]2O[C@H](C)C[C@H](N(C)C)[C@H]2O)[C@](C)(O)C[C@@H](C)CN(C)[C@H](C)[C@@H](O)[C@]1(C)O [Azithromycin],22.2 ± 12
14,NC(=O)N/N=C/c1ccc([N+](=O)[O-])o1 [Nitrofural],5.6 ± 7.3
15,Clc1cccc(Cl)c1NC1=NCCN1 [Clonidine hydrochloride],0.913 ± 1.3
16,CCCNC(C)(C)COC(=O)c1ccccc1 [Meprylcaine hydrochloride],0.029 ± 2.2
17,COc1cc(NS(=O)(=O)c2ccc(N)cc2)nc(OC)n1 [Sulfadimethoxine],-0.418 ± 1.2
18,CC1CS(=O)(=O)CCN1/N=C/c1ccc([N+](=O)[O-])o1 (stereo not given) [Nifurtimox],1.01 ± 1.2
19,Cc1c(OCC(F)(F)F)ccnc1C[S+]([O-])c1nc2ccccc2[nH]1 (stereo not given) [Lansoprazole],2.04 ± 3.3
20,Cc1cccc(C)c1NC(=O)C1CCCCN1C (stereo not given) [Mepivacaine hydrochloride],-0.605 ± 0.25
21,Oc1c(Cl)cc(Cl)c2cccnc12 [Chloroxine],13.1 ± 9.1
22,COc1ccccc1OCC(O)CO (stereo not given) [Guaifenesin],-0.628 ± 1.6

# Same assay, conditions: antibiotic (0.125x MIC): none (0.1% DMSO); 20 µM
row,Compound,percent growth inhibition of drug alone [%]
1,Cc1nnc(NS(=O)(=O)c2ccc(N)cc2)s1 [Sulfamethizole],-3.23 ± 2.1
2,NS(=O)(=O)c1cc2c(cc1C(F)(F)F)NC(Cc1ccccc1)NS2(=O)=O (stereo not given) [Bendroflumethiazide],-1.13 ± 2.1
3,O=C(Nc1ccc([N+](=O)[O-])cc1Cl)c1cc(Cl)ccc1O [Niclosamide],14.5 ± 19
4,"Cc1cn([C@H]2C[C@H](N=[N+]=[N-])[C@@H](CO)O2)c(=O)[nH]c1=O [Zidovudine, AZT]",115 ± 12
5,CCCCCCCCNC(C)C(O)c1ccc(SC(C)C)cc1 (stereo not given) [Suloctidil],10.4 ± 16
6,COc1cc(C(=O)NCc2ccc(OCCN(C)C)cc2)cc(OC)c1OC [Trimethobenzamide hydrochloride],-0.217 ± 4.2
7,O=C(O)CN(CCN(CC(=O)O)CC(=O)O)CCN(CC(=O)O)CC(=O)O [Pentetic acid],0.251 ± 0.41
8,Nc1nc(O)c2ncn(CCC(CO)CO)c2n1 [Penciclovir],-1.4 ± 2.5
9,CCCOc1ccc2[nH]c(NC(=O)OC)nc2c1 [Oxibendazol],2.44 ± 0.18
10,NC(=O)N/N=C/c1ccc([N+](=O)[O-])o1 [Nitrofural],32.1 ± 18
11,Clc1cccc(Cl)c1NC1=NCCN1 [Clonidine hydrochloride],3.75 ± 2.2
12,CCCNC(C)(C)COC(=O)c1ccccc1 [Meprylcaine hydrochloride],-0.823 ± 0.32
13,COc1cc(NS(=O)(=O)c2ccc(N)cc2)nc(OC)n1 [Sulfadimethoxine],-0.552 ± 0.63
14,CC1CS(=O)(=O)CCN1/N=C/c1ccc([N+](=O)[O-])o1 (stereo not given) [Nifurtimox],1.15 ± 4.3
15,Cc1c(OCC(F)(F)F)ccnc1C[S+]([O-])c1nc2ccccc2[nH]1 (stereo not given) [Lansoprazole],4.77 ± 4.3
16,Cc1cccc(C)c1NC(=O)C1CCCCN1C (stereo not given) [Mepivacaine hydrochloride],-0.545 ± 1.2
17,Oc1c(Cl)cc(Cl)c2cccnc12 [Chloroxine],102 ± 8
18,COc1ccccc1OCC(O)CO (stereo not given) [Guaifenesin],-0.463 ± 1.9
